Experimental data: PubChem BioAssay (NCATS)
Results filed as inconclusive are left out. Calls of active or inactive are those of the source. The call rests on the fitted dose curve; in most records, active means well fitted inhibition curve with a large enough effect; inconclusive means small, poorly fitted or top-dose-only effect; inactive means flat fitted curve, though single readings scatter.

Experiments:
[1] = Drug repurposing screens with cells derived from glioblastoma tumor samples (AID 1345199); settings: GBM patient neurospheres viability, ATP luminescence, 48 h; further: nearly all actives have a fitted effect of over 40% in size
Method in brief: (§1)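 Primary testing used CD133+ neurospheres from four GBM patients, seven concentrations, 48 h exposure and ATP-based viability; confirmation added three slower-growing patient lines.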

[2] = tested on: astro; assay: as above; settings: viability, ATP luminescence, 48 h; series mostly up to 45.9 µM
Method in brief: as §1

[3] = at 45.9 µM (top of the series), tumour line B
[4] = at 45.9 µM (top of the series), tumour line D
[5] = at 46 µM (top of the series), tumour line A
[6] = at 46.1 µM (top of the series), tumour line C
On the % scale 0 is the no-effect control and ±100 the full control effect; potency means the concentration at half of the fitted maximal effect.

| Structure (SMILES) | activity, negative = cell killing [1, 3] | activity, negative = cell killing [1, 4] | activity, negative = cell killing [1, 5] | activity, negative = cell killing [1, 6] | Potency [2] | Potency ([1]; tumour line C) |
| --- | --- | --- | --- | --- | --- | --- |
| c1ccc(-n2cnnn2)cc1 | -15% (inactive) | 5.06% (inactive) | -23.5% (inactive) | -0.778% (inactive) | inactive |  |
| CC(C)NCC(O)COc1ccccc1-n1cccc1 (stereo not given) | -14.4% (inactive) | -7.4% (inactive) | 15.7% (inactive) |  | inactive | 25.9 µM (active) |
| CO/N=C(\C(=O)N[C@@H]1C(=O)N2C(C(=O)O)=C(CSc3nc(C)c(CC(=O)O)s3)CS[C@H]12)c1csc(N)n1 | -4.93% (inactive) | 3.79% (inactive) | -22% (inactive) | -20.8% (inactive) | inactive |  |
| CC1C(=O)CC2C3(C)CCC2(C(C)C(=O)O)C(=O)C13 (stereo not given) | -19.4% (inactive) | 8.38% (inactive) | -22.7% (inactive) | -6.43% (inactive) | inactive |  |
| CCCCCc1ccc(C)cc1O | -7.13% (inactive) | 3.04% (inactive) | -24.1% (inactive) | -11.1% (inactive) | inactive |  |
| CCC(Oc1ccccc1)C(=O)N[C@@H]1C(=O)N2[C@@H]1SC(C)(C)[C@@H]2C(=O)O (stereo not given in full) | -4.6% (inactive) | -5.25% (inactive) | -9.92% (inactive) | -0.932% (inactive) | inactive |  |
| NC(=O)[C@@H]1CCCN1C(=O)[C@H](Cc1cnc[nH]1)NC(=O)[C@@H]1CCC(=O)N1 | -8.63% (inactive) | 6.97% (inactive) | -26.1% (inactive) | 5.62% (inactive) | inactive |  |
| N[C@H](CC(=O)O)C(=O)O | 13.2% (inactive) | 11.3% (inactive) | 11.8% (inactive) | -1.3% (inactive) | inactive |  |
